# About 83,000 compounds went through this panel and 20% of them were active in at least one assay; those are over-represented in the sample as a whole.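 Method: cells in 96-well plates; compound added at one concentration; 48 h incubation; percent growth measured; values under 10 scored active.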 The source made the active and inactive calls.
# Test system: HL-60(TB) leukemia
# Assay: NCI-60 one-dose screen, 48 h (100 = growth as untreated, 0 = no growth, -100 = all killed)
# Conditions: 10 µM unless noted
row,Compound,growth
1,O=C(CCc1nnc(Cn2cncn2)o1)c1nc2ccccc2[nH]1,108% (inactive)
2,O=C(N/N=C\c1ccc(Cl)cc1)C(=O)N/N=C\c1ccc(Cl)cc1,108% (inactive)
3,O=C(Nc1cccc(-n2ccc3c(NC(=O)c4ccccc4)nccc32)c1)Nc1ccc(Cl)c(C(F)(F)F)c1,-22.8% (active)

# — PubChem BioAssay (NCI)
